VDR inh – vitamin D3 receptor (human) inhibition; P11473; VDR-SRC2-3 peptide fluorescence polarization, 2 h; Potency, µM, without a hit: max response, negative = inhibition, actives largely listed as inhibitors; 0.93% of 400,000 active; AID 504847; further: on the % scale 0 is the no-effect control and ±100 the full control effect
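After 23 nl compound addition and a short centrifugation, plates sat for 2 hours at ambient temperature; polarization of fluorescence then indicated loss of VDR binding to peptide SRC2-3.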
JMJD2A Tudor inh – JMJD2A Tudor domain (human) inhibition; 4.4% of 390,000 active; AlphaScreen JMJD2A-Tudor / H3K4me3 peptide binding; O75164; Potency, µM (titrated, usually from 114 µM), for the others: at the highest dose activity change, negative = inhibition, most hits filed as inhibitors; further: on the % scale 0 is the no-effect control and ±100 the full control effect; nearly all actives have a fitted effect of over 50% in size
PLK1 PBD block – blocks phosphopeptide binding to human PLK1 polo-box domain. P53350. Plk1 PBD binding of FITC phosphopeptide, fluorescence polarization. Potency, µM, without a hit: max response, negative = inhibition, usual class: inhibitors. 2.8% of 360,000 active; further: series mostly up to about 57 µM; on the % scale 0 is the no-effect control and ±100 the full control effect; nearly all actives have a fitted effect of over 65% in size
BAZ2B block – inhibitors of human BAZ2B bromodomain; AID 504333; Potency, µM (top dose mostly 114 µM), without a hit: at the highest dose activity change, negative = inhibition, usual class: inhibitors; Q9UIF8; AlphaScreen BAZ2B-H3K14Ac peptide displacement; 4.4% of 360,000 active; further: on the % scale 0 is the no-effect control and ±100 the full control effect; nearly all actives have a fitted effect of over 60% in size
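Compounds, titrated to a top concentration of 110 uM, were incubated 30 min at room temperature with preformed BAZ2B/acetyl-K14 H3 peptide complex (50 nM each). Proximity signal was measured by AlphaScreen after 20 min with beads.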
G9a block – inhibitors of human histone lysine methyltransferase G9a. Q96KQ7. G9a H3K9 monomethylation, AlphaScreen, 2 h. Potency, µM (series often up to 102 µM), inactives show top-dose activity, negative = inhibition, most hits filed as inhibitors. 8.8% of 350,000 active. AID 504332; further: on the % scale 0 is the no-effect control and ±100 the full control effect; nearly all actives have a fitted effect of over 75% in size
Target sequence (Q96KQ7 913-1193 limits assumed): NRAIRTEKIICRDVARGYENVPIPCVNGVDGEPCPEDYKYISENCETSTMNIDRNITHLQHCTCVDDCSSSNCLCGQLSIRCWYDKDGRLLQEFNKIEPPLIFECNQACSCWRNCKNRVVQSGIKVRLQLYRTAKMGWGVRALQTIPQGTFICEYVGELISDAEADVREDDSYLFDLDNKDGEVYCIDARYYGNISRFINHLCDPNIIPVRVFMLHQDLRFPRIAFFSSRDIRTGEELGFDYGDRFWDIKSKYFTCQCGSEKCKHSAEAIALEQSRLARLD
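AlphaScreen read-out: biotin-H3K9 peptide (500 nM) methylation by 20 nM enzyme with 20 uM SAM, 2 h at room temperature after 15 min compound preincubation; anti-monomethyl H3K9 antibody plus donor/acceptor beads, 10 min dark.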
HP1b binding inh – blocks HP1-beta chromodomain binding to methylated histone tails; P83916; AlphaScreen HP1-beta / biotin-H3K9me3 peptide binding; Potency, µM (highest dose often 114 µM), for inactives: at the highest dose activity change, negative = inhibition, actives largely listed as inhibitors; 0.56% of 390,000 active; further: nearly all actives have a fitted effect of over 70% in size
Target sequence (P83916 whole entry, looked up): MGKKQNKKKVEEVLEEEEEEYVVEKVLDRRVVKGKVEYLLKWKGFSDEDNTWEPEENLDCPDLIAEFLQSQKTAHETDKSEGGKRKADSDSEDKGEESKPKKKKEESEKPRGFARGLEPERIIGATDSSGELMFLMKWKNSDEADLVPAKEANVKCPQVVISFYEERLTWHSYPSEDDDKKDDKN
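HP1-beta protein (50 nM final) preincubated 30 min at room temperature with biotinylated H3(1-18)K9me3 peptide (50 nM) in PBS pH 7.4, 0.01% Tween-20, then compound added for 30 min. AlphaScreen streptavidin donor/nickel chelate acceptor beads (10 ug/mL final), 30 min dark, luminescence read.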
* hit, by the source's call; ? = inconclusive; nt = not tested or not shown; [ ] = remark or other dose. Sampled rows, rich in hits. Any-hit rate of the full collection: about 11%. The call rests on the fitted dose curve; in most records, active means well fitted curve in the direction sought with a large enough effect; inconclusive means small, poorly fitted or top-dose-only effect, or another doubt; inactive means no such curve, though single readings can be large; an effect the other way counts as inactive or inconclusive. Potency means the concentration at half of the fitted maximal effect.

SMILES | VDR inh | JMJD2A Tudor inh | PLK1 PBD block | BAZ2B block | G9a block | HP1b binding inh
Cc1cc(OCC(=O)NCCc2c[nH]c3ccccc23)c2c(C)cc(=O)oc2c1 | -8% | -31% | 0% | -10% | -2%[12.7 µM] | 10%
O=C(CCc1nnc2ccc(NCc3ccco3)nn12)N1CCN(c2ccccc2)CC1 | ? | 40µM* | 19µM* | 50µM* | -16% | -23%
Cc1ccc(SCC(=O)N(C)CC(=O)Nc2cccc(F)c2)c(C)c1 | 7% | -4% | ? | 7% | -5% | 24%
C=C1C(=O)c2sccc2C(c2ccc(OC)c(OC)c2)C1COC(C)=O (stereo not given) | ? | -22% | 27µM* | nt | nt | 1%
C/C(=N/NC(=O)CN(c1ccccc1)S(=O)(=O)c1ccccc1)c1ccccc1O | ? | ? | -4% | 13µM* | nt | 41%
Cc1cccc(Nc2c([N+](=O)[O-])c(=O)n(C)c3ccccc23)c1 | ? | 50µM* | 27µM* | ? | -14%[59 µM] | -9%
CCN(CC(=O)Nc1c(F)cccc1F)C(=O)Cn1[nH]c(=O)c2ccccc2c1=O | 2% | -11% | -5% | 7% | 11%[2.33 µM] | 21%
Cc1ccc(NC(=S)NNS(=O)(=O)c2ccc3ccccc3c2)cc1Cl | -24% | ? | 19µM* | -6% | 13% | ?
N#CC1=C2SCN(Cc3ccco3)CN2C(=O)CC1c1ccccc1F (stereo not given) | 32µM* | 5µM* | 27µM* | 56µM* | 0.28µM* | 45µM*
CCN1CCN(c2ccc(NC(=O)c3cc(OC)c(OC)c(OC)c3)cc2)CC1 | -20% | -10% | 7% | -23% | ? | 42%
CCOc1ccccc1C1CC(=O)Oc2c1c(=O)n(C)c1ccccc21 (stereo not given) | -7% | 5% | nt | -15% | 8%[59 µM] | 25%
CC1(Oc2cccc(C#N)c2)CCN(Cc2ccccc2OC(F)F)C1 (stereo not given) | nt | nt | -1% | nt | nt | nt
c1ccc(Nc2nc(-c3ccccc3)c(-c3ccccc3)s2)cc1 | -4% | -22% | nt | nt | nt | 64%
COc1ccc(C2c3c(n(C)c4ccccc34)C(=O)N2CC(=O)Nc2cccc(Cl)c2C)cc1 (stereo not given) | 9% | -7% | nt | -1% | 5%[59 µM] | 28%
CC1C(=O)C(=O)C=CN1C (stereo not given) | -7% | nt | nt | nt | ? | nt
COC(=O)CSc1nc2nc(C)c(Br)cc2[nH]1 | -3% | -32% | -14% | 2% | 7.9µM* | 21%
C[C@H](NC(=O)C1CC(=O)N(c2ccc3c(c2)OCO3)C1)C(=O)NC1CCCC1 (stereo not given in full) | ? | ? | 27µM* | -14%[57.1 µM] | 10% | 3%
CCCN1CNc2c(c(=O)[nH]c(=S)n2CCc2cc(Cl)ccc2Cl)C1 | -8% | -11% | nt | nt | nt | 42%
CCOC(=O)c1c(NC(=O)c2noc3c2CCCC3)sc(C)c1C | nt | nt | nt | -3% | 28µM* | nt
COc1ccc(C)cc1NC(=O)CSc1ccc(-c2ccccn2)nn1 | -16% | 4.5µM* | -19% | 3.5µM* | 29% | 14%
COc1cccc(CNc2ccc3[nH]c(=O)[nH]c3c2)c1OCc1ccccc1F | -15% | 45µM* | -5% | 28µM* | 45µM* | 32µM*
COc1ccc(C2/C=C\CC(NC(=O)OCC3c4ccccc4-c4ccccc43)CC(=O)N2Cc2ccccc2F)cc1 (stereo not given) | ? | ? | 30µM* | nt | 29%[59 µM] | -12%
O=C(COC(=O)COc1ccccc1F)NCCc1ccc(F)cc1 | 14% | 11% | 4% | -2% | 23%[2.33 µM] | 53%
COc1ccc(NC(=O)CN(C)CC(=O)NCc2ccc(C)cc2)cc1 | -3% | -14% | -6% | -4% | 18%[12.7 µM] | 18%
CCOC(=O)c1[nH]c2c(c1Cc1ccccc1)C(=O)CC(c1ccc(OC)cc1)C2 (stereo not given) | 6% | -26% | nt | -22% | -2%[59 µM] | 16%
O=C(CSc1nc2ccccc2n1CCc1ccccc1)NC1CCS(=O)(=O)C1 (stereo not given) | 8% | -7% | -4% | -5% | 2µM* | 42%

Assay outcomes (PubChem)
